Data as given in PubChem BioAssay AID1159580 (chemical genetic matrix, 2015).
The campaign covered roughly 5,500 compounds. About 2,000 (36%) were called active. About 18% were inconclusive and are not listed. No stated cut-off is given here; in the data, active means normalized growth mostly below about 0.91 (no sharp cut-off); inconclusive means no clear call, values can overlap the other calls; inactive means mostly above about 0.92. Some of the results follow.

Experiment: chemical genetic growth profiling, strain panel (AID 1159580);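 further: tested at 20 µM; growth read once vehicle control cultures reached saturation at 30 °C; 1 = growth at the plate median or of vehicle wells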
Conditions: S. cerevisiae deletion strains, growth OD
[1] = locus YAL040C, strain CLN3, stronger effect = lower value
[2] = locus YCL061C, strain MRC1 (second series), stronger effect = lower value
[3] = locus YDR363W, strain ESC2, stronger effect = lower value
[4] = locus YER002W, strain NOP16, stronger effect = lower value
[5] = locus YGR229C, strain SMI1, stronger effect = lower value
[6] = locus YMR263W, strain SAP30, stronger effect = lower value
[7] = locus YNL128W, strain TEP1, stronger effect = lower value
[8] = locus YNL175C, strain NOP13, stronger effect = lower value
[9] = locus YNL197C, strain WHI3, stronger effect = lower value
[10] = locus YNL224C, strain SQS1, stronger effect = lower value
[11] = locus YNL322C, strain KRE1, stronger effect = lower value
[12] = locus YOR083W, strain WHI5 (second series), stronger effect = lower value
[13] = locus YPL055C, strain LGE1, stronger effect = lower value
[14] = locus YPL241C, strain CIN2, stronger effect = lower value
[15] = locus YMR307W, strain GAS1, stronger effect = lower value

Measured: normalized growth

O=C(Nc1cc(C(=O)Nc2ccc(S(=O)(=O)O)cc2S(=O)(=O)O)cc(C(=O)Nc2ccc(S(=O)(=O)O)cc2S(=O)(=O)O)c1)Nc1cc(C(=O)Nc2ccc(S(=O)(=O)O)cc2S(=O)(=O)O)cc(C(=O)Nc2ccc(S(=O)(=O)O)cc2S(=O)(=O)O)c1
inactive: locus YAL013W, strain DEP1, stronger effect = lower value 0.995 | [1] 1.01 | [2] 0.998 | locus YDR150W, strain NUM1, stronger effect = lower value 0.997 | [3] 0.954 | [4] 1.02 | locus YGR078C, strain PAC10, stronger effect = lower value 0.987 | [5] 0.995 | [6] 0.99 | [7] 1 | [8] 1.01 | [9] 1.01 | [10] 0.993 | [11] 1.02 | [12] 0.993 | [13] 0.968 | [14] 1.01

CC(C)(C)c1o[nH]c(=O)c1CC(N)C(=O)O (stereo not given)
inactive: [1] 1.03 | [2] 1.01 | [4] 1 | [15] 0.968 | [7] 1 | [8] 1 | [9] 0.991 | [10] 0.992 | [11] 0.997 | [12] 1 | [14] 1.02

CC1=C[C@@H]2c3cccc4[nH]cc(c34)C[C@H]2N(C)C1
inactive: [1] 0.988 | [4] 0.993 | locus YJR075W, strain HOC1, stronger effect = lower value 1 | [6] 0.996 | [15] 1.01 | [8] 1 | [9] 1.01 | [10] 0.987 | [12] 1

Clc1cc(I)cc(Cl)c1NC1=NCCN1
inactive: [1] 1.01 | [2] 1.01 | [3] 1.02 | [4] 1.01 | [15] 0.987 | [8] 1.01 | [9] 1.01 | [10] 1.01 | [12] 1.06 | [13] 0.986

N=S(=O)(O)Cc1noc2ccccc12
inactive: [1] 0.966 | [2] 1 | [3] 1.03 | [4] 1.01 | [5] 1.01 | [15] 1.01 | [7] 1.05 | locus YNL153C, strain GIM3, stronger effect = lower value 0.998 | [8] 0.996 | [9] 1.02 | [10] 1.01 | [12] 1 | [14] 1.01
